The source of these data is PubChem BioAssay AID940 (Emory University Molecular Libraries Screening Center, 2007).

Several values for one entry are separate records, joined by “and”; a condition that tells them apart may be missing. Equal entries are not always repeated. The campaign covered roughly 260,000 compounds. About 2,200 (0.85%) were called active.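 Rule for the calls: active = compounds whose cAMP rise, as percent of the full-agonist control response, exceeds 60; inactive = the rest.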 Only a selection was taken, and actives are over-represented in it overall. Where a structure was tested more than once in an assay, its records may differ in their call.

In the experiment the target is Prostaglandin E2 receptor EP2 subtype (Homo sapiens) (UniProt P43116). Put plainly: modulation of human EP2 prostaglandin signaling – cell-based, HTRF cAMP, PGE2 stimulation, primary screen (AID 940).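 Note: rat C6 glioma line stably carrying human EP2 under a CMV promoter; the protocol text gives 20 µM as final concentration; 100% = response of wells given 1 µM PGE2.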 The following applies: EP2-expressing cells, cAMP HTRF FRET, PGE2 co-stimulation; at 25 µM; stronger effect = higher value. (In TR-FRET formats the signal depends on donor and acceptor labels being close together.)
Chain of Prostaglandin E2 receptor EP2 subtype (Homo sapiens) (P43116 whole entry, looked up): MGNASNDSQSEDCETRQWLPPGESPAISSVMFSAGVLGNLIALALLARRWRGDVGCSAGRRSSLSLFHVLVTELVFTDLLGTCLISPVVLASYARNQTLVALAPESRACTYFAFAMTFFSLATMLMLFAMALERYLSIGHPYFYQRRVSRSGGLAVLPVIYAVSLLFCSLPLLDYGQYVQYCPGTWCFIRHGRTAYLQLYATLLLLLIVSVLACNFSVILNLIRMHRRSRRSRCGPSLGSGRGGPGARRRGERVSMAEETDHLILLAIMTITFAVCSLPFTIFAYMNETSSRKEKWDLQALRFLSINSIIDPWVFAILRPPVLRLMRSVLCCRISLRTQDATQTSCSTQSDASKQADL
Turning to `Fc1ccc(CSc2nnc(-c3cc4c(s3)-c3ccccc3CC4)o2)cc1`, the induction is 1.98% (inactive).
Take `COC(=O)CSc1nc2ccccc2c(=O)n1Cc1ccccc1`: the induction was 47.6% (inactive).
For `CC(=O)c1c(-c2ccccc2)c2ccccc2[nH]c1=O`, the induction was 7.65% (inactive).
Take `C=C(C)CC(Nc1ccc(C)cc1)c1ccco1` (stereo not given): the induction was 61.3% (active).
Turning to `CCN1CCN(c2c(Cl)cccc2NC(=O)c2ccc(Br)o2)CC1`, the induction is 74.4% (active).
The result for `NC(=O)COc1ccc(NC(=O)c2ccccc2-c2ccccc2)cc1` reads -20.6% (inactive); that for `Cc1cc(=O)n2c3c(cccc13)CCC2`, 1.93% (inactive).
As to `O=C(CS(=O)(=O)c1cn(Cc2cccc(F)c2)c2ccccc12)N1CCCCC1`, the induction was -10.4% (inactive).
On to `Cc1cnc(C(=O)NC(C)c2nc(-c3ccncc3)n[nH]2)cn1` (stereo not given), for which the induction was -35.1% (inactive).
Take `Cc1ccc(N(C(=O)Cn2nnc3ccccc32)C(C(=O)NC2CCCC2)c2ccsc2)cc1` (stereo not given): the induction was 20.6% (inactive).
The result for `O=C1Cc2ccccc2Sc2ccc(Cl)cc21` reads 61.4% (active).
In the case of `CC(C)Oc1c(Br)cc(Br)cc1/C=N/NC(N)=S`, the induction is 62% (active).
On to `COc1ccc(C2CC(c3cccs3)=NN2c2ccccc2)cc1` (stereo not given), for which the induction is 21.6% (inactive).
On to `O=C(CN1CCCCC1)N1c2ccccc2Sc2ccc(C(F)(F)F)cc21`, for which the induction is 66.5% (active).
`Cc1ccccc1-n1c(SCC(=O)N2CCCCCC2)nnc1-c1cccnc1`: the induction was -15.5% (inactive).
As for `CCOc1ccc(NC(=O)CSc2nc(C(C)C)nc3ccccc23)cc1`, the induction is 10.4% (inactive).
The value for `CN(C)C(=O)CN1N=C(C(C)(C)C)Cn2c(cc3sccc32)C1=O` was -24.7% (inactive).
With `CC(C)(C)OC(=O)N1CCC[C@H]1C(=O)c1nc2ccccc2s1`, the induction was 19.4% (inactive).
As to `CCOC(=O)N1CCN(CC(=O)Nc2cc(C)nn2-c2nc3ccccc3s2)CC1`, the induction was 32.4% (inactive).
The value for `CC1(C)CCCC2(C)C3C1[C@@H](O)C2(C)C[C@H]3O` (stereo not given in full) was 15.3% (inactive); that for `O=C(N/N=C/c1ccc(OCc2ccccc2)cc1)c1ccc(O)cc1` was -46.8% (inactive).
For `COc1cccc(C2(NC(=O)c3cccc(N4CCCCS4(=O)=O)c3)CCCC2)c1`, the induction is -5.04% (inactive).
The value for `C=CCn1c(SC(C)C(=O)OC)nc2c1c(=O)[nH]c(=O)n2C` (stereo not given) was -1.3% (inactive).
`COc1ccc(C2CC(c3cccs3)=NN2C(=O)CSc2nnc(N)s2)cc1OC` (stereo not given): the induction was -1.37% (inactive).
Take `COc1ccccc1NC(=S)N1CCN(C(c2ccccc2)c2ccccc2)CC1`: the induction is 61.4% (active).
The value for `COc1cc(C2NC(=O)NC(C)=C2C(=O)Nc2cc(Cl)ccc2C)cc(OC)c1OC` (stereo not given) was -22.7% (inactive); that for `CCn1nnnc1SCC(=O)Nc1cccc(C(C)=O)c1` was -7.36% (inactive); that for `Cn1c(=O)sc2cc(S(=O)(=O)NC3(c4ccccc4F)CC3)ccc21` was -176% (inactive).
In the case of `COc1ccc(Cn2nnnc2CN(Cc2cc3cc(C)ccc3[nH]c2=O)C2CCCCC2)cc1`, the induction was 30.9% (inactive).
For the compound `Cc1ccccc1-c1n[nH]c(=S)n1C`, the induction is 25.6% (inactive).
`COc1cccc(/C(O)=C2/C(=O)C(=O)NC2c2cccs2)c1` (stereo not given): the induction was 4.28% (inactive).
With `CCn1c2cc(C)sc2c2cnn(CC(=O)Nc3ccc(F)cc3)c(=O)c21`, the induction is -32.1% (inactive).
Turning to `CCNc1nc(C)c([N+](=O)[O-])c(C)c1C#N`, the induction is 68.9% (active).
Take `CCOC(=O)CC(=O)CSc1nc(-c2ccccc2)cc(-c2ccc(Cl)cc2)c1C#N`: the induction was 9.52% (inactive).
In the case of `CCCn1c(=O)[nH]c2c(C(N)=O)nc(-c3ccccc3F)nc21`, the induction was -12.9% (inactive).
The value for `C/C(=N\NC(=S)NC(C)C)c1ccc(C(C)(C)C)cc1` was 8.13% (inactive); that for `COc1ccc(-c2csc(N3N=C(C)CC3=O)n2)cc1` was -82.9% (inactive); that for `Cc1oc2c(c1CC(=O)NCc1noc(-c3ccccc3)n1)C(=O)CC(C)(C)C2` was -16.5% (inactive).
For the compound `C#CCN(N(C)c1ncc(C(F)(F)F)cc1Cl)S(=O)(=O)c1ccc2ccccc2c1`, the induction was 61.4% (active).
In the case of `O=C(N1CCC(n2nnc3ccccc3c2=O)CC1)C1(c2ccccc2)CCCC1`, the induction is -7.6% (inactive).
The value for `CCOc1ccc2nc(Nc3nc(C)c(C(C)=O)c(C)n3)nc(C)c2c1` was -18.1% (inactive); that for `CC(C)CCSc1ncnc2c1oc1nc3c(cc12)COC(C)(C)C3` was 29.9% (inactive); that for `c1ccc(C(c2nnnn2C2CCCCC2)N2CCc3ccccc3C2)cc1` (stereo not given) was 68.5% (active).
With `CN1CC(c2ccccc2)C2(CCN(Cc3ccccc3)CC2)C1` (stereo not given), the induction was -9.74% (inactive).
For the compound `CC(C)(C)C(=O)c1cn(CC(=O)N2CCCCC2)c2ccccc12`, the induction is -9.2% (inactive).
As to `CCC1(CC)Cc2ccccc2-c2nc3ccccc3c(=O)n21`, the induction was 22.9% (inactive).
As to `Cc1cc(CN2CCc3c(nc(N4CCCC4)[nH]c3=O)C2)c(C)n1-c1cccnc1`, the induction was -32.9% (inactive).
For `COc1ccccc1NC(=S)N1CCC(NC(=O)C23CC4CC(CC(C4)C2)C3)CC1`, the induction is -21% (inactive) and -7.94% (inactive).
Turning to `COCCCn1c(SCC(=O)Nc2cc(Cl)ccc2OC)nc2sc3c(c2c1=O)CCC3`, the induction is -5.26% (inactive).
In the case of `CC1(C)Cc2c(C#N)c(SCc3nc4ccccc4[nH]3)nc(N3CCOCC3)c2CO1`, the induction was -21.7% (inactive).
As to `Cc1ccc(Cn2c3ccccc3n3c(SCC(=O)N4CCc5ccccc54)nnc23)cc1`, the induction is -8.29% (inactive).
In the case of `COc1ccc(-c2nnn(CC(=O)Nc3ccc(F)cc3F)n2)cc1OC`, the induction is -72% (inactive).
Turning to `Cn1c(-c2ccc(F)cc2)cnc1SCC(=O)NCc1ccco1`, the induction was -17% (inactive) and -3.43% (inactive).
The value for `Cc1cc2nc(C(F)(F)F)cc(-c3cccs3)n2n1` was 19.1% (inactive).
In the case of `CCc1ncc(CNC2(c3ccc(Cl)cc3)CCC2)cn1`, the induction was -47% (inactive).
`O=C(Nc1ccccc1N1CCCCC1)c1cccc(F)c1`: the induction was 66.7% (active).
As for `CC1CCN(c2nc3c(c(=O)[nH]c(=O)n3C)n2CCCc2ccccc2)CC1`, the induction was 57.4% (inactive) and 67% (active).
As for `Cc1n[nH]c(=S)n1/N=C/c1ccc(Br)o1`, the induction is -3.02% (inactive).
Take `CC(C)Cc1nc(Cl)c(C#N)c2c1CCC2`: the induction was 6.62% (inactive).
Take `CC[N+](C)(CC[N+](C)(C)C)Cc1cc2ccccc2o1` (stereo not given): the induction was -3.15% (inactive).
